Screening data deposited in PubChem BioAssay by National Center for Advancing Translational Sciences (NCATS).
The entries come from a sample that favours hits as a whole.
ERK EGF block = EGF-driven ERK pathway inhibition; actives 0.41% (n = 130,000); Potency, µM (titrated, usually from 11.5 µM), inactives show top-dose activity change, negative = inhibition, actives largely listed as inhibitors; HEK293-V1b, EGF-stimulated phospho-ERK AlphaScreen; active means well fitted inhibition curve with a large enough effect;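 further: plate controls were stimulated vehicle wells for no effect and unstimulated vehicle basal for full effect; nearly all actives have a fitted effect of over 55% in size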
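HEK293 cells stably expressing V1b receptor, serum-reduced (1% FBS) overnight, got compound for 30 min at 37C, then 25 nM EGF for 5 min. Lysate phospho-ERK read by AlphaScreen SureFire; AC50 from Hill fits.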
* = called active by the depositor; [ ] = dose if it differs, or a comment. Potency means the concentration at half of the fitted maximal effect.

Screening Cc1cc(C)cc(NC(=S)NCC2CCN(C(C)c3ccccc3)C2)c1 (stereo unspecified) returned ERK EGF block -9%[57.5 µM].
O=[N+]([O-])c1cc(Cl)ccc1N1CCOCC1 was read as ERK EGF block 3%.
For OC(CN1CCNCC1)Cn1c2ccc(Br)cc2c2cc(Br)ccc21 (stereo unspecified) the results were ERK EGF block 28µM*.
O=C(O)c1ccc(NC2=Nc3cccc4cccc2c34)cc1 was read as ERK EGF block 4%[57.5 µM].
CCN(Cc1ccccc1)c1ccc(N=Nc2nn(C)c(C)c2[N+](=O)[O-])cc1 was read as ERK EGF block 20µM*.
For Cc1cc(=O)[nH]c(N/N=C2/CCCC/C2=C\c2ccccc2)n1 the results were ERK EGF block 2%[57.5 µM].
O=C(NC(=S)NN1CCCCC1c1cccnc1)c1ccc(Br)cc1 (stereo unspecified) was read as ERK EGF block 14µM*.
`Cc1ccnc(NC(c2cccnc2)c2ccc3cccnc3c2O)c1` (stereo unspecified) gave ERK EGF block 3%.
For O=C(Cc1cc(=O)[nH]c(=O)[nH]1)NCc1ccc(Cl)cc1 the results were ERK EGF block 9%.
Screening O=C(/C=C/c1cccc([N+](=O)[O-])c1)Nc1ccccc1N1CCOCC1 returned ERK EGF block -4%.
For C=CCn1c(=NC(=O)c2cccs2)sc2cccc(OC)c21 the results were ERK EGF block 5%[57.5 µM].
O=Cc1sc(=O)n(Cc2cccc(C(=O)O)c2)c1Cl was read as ERK EGF block -4%[57.5 µM].
`CCOC(=O)N/N=C/c1ccccc1-c1cc(OC)ccc1OC` gave ERK EGF block -1%.
`COC(=O)COc1ccc2c(=O)c(-c3ccccc3)coc2c1` gave ERK EGF block 12%[57.5 µM].
For CC(C)COCC(O)CC(Cc1ccccc1)C(=O)NN (stereo unspecified) the results were ERK EGF block 8%.
For COc1cc(NC(=O)COc2ccc(Br)cc2)ccc1NC(=O)C(C)C the results were ERK EGF block -8%.
For COc1ccc2c(c1)oc(=O)c1cc(OC)ccc12 the results were ERK EGF block -5%[57.5 µM].
COc1ccc2nc3cc(Cl)ccc3c(Nc3cc(C(C)C)c(O)cc3C)c2c1 was read as ERK EGF block 18µM*.
For CC(C)(C)c1nnc(NC(=O)c2ccc(Cl)nc2)s1 the results were ERK EGF block 8%.
CCN(CC)c1ccc(/C=N/N2CCN(Cc3ccccc3Cl)CC2)c(O)c1 was read as ERK EGF block 16µM*.
O=C(Nc1cccnc1)c1ccc(Cl)c(S(=O)(=O)N2CCc3ccccc32)c1 was read as ERK EGF block 25µM*.
`C=CCC(CC(O)COCCC)C(=O)NNC(=S)Nc1ccccc1` (stereo unspecified) gave ERK EGF block 9%[57.5 µM].
Screening CC(C)(C)OC(=O)NCc1ccc(NC(=O)c2nc[nH]c2C(=O)N[C@@H](Cc2ccccc2)C(=O)OC(C)(C)C)cc1 returned ERK EGF block -29%[57.5 µM].
COc1cc(/C=N/NC(=O)c2cccnc2)ccc1OC(=O)c1ccc([N+](=O)[O-])cc1 was read as ERK EGF block -2%.
For Cn1nc(-c2ccccc2)c(N2CCCCC2)cc1=O the results were ERK EGF block 6%.
`COc1ccccc1NS(=O)(=O)c1cccc(NC(=O)Cc2cccs2)c1` gave ERK EGF block 1%.
For COc1ccc(-c2cc(C(F)F)n3ncc(C(=O)Nc4cc(C)on4)c3n2)cc1 the results were ERK EGF block 28µM*.
For O=C(Nc1nccs1)c1cncc(Br)c1 the results were ERK EGF block -2%.
For CC(C)OCCCNC1=C(Cl)C(=O)c2ccccc2C1=O the results were ERK EGF block 28µM*.
`CC(C)NC(=O)c1cnn2c1NC(c1cccs1)CC2C(F)(F)F` (stereo unspecified) gave ERK EGF block -4%.
Screening CC(C)NC(=O)c1nn(C)c2ccccc12 returned ERK EGF block 6%.
CC(C)C1NC(=O)[C@H](CCCCN)NC(=O)[C@@H](Cc2c[nH]c3ccccc23)NC(=O)[C@H](Cc2ccc(O)cc2)NC(=O)[C@H](C)N(C)C(=O)[C@H](Cc2ccccc2)NC1=O (stereo partly specified) was read as ERK EGF block 21%.
COc1ccc2c(c1)c1ccc3c(c1n2C)C(=O)C=CC3=O was read as ERK EGF block 32µM*.
Screening Cc1cc(C)cc(NC(=S)NCCSc2ccc(Cl)cc2)c1 returned ERK EGF block 2%.
For Oc1ccc(Nc2nc(Cl)nc(NCc3ccco3)n2)cc1 the results were ERK EGF block -4%.
`NC(=O)c1ncn([C@@H]2O[C@H](CO)[C@@H](O)[C@H]2O)n1` gave ERK EGF block 0%.
Screening CC(=O)c1ccccc1OC(=O)CCN1C(=O)c2ccccc2C1=O returned ERK EGF block 2%.
For CCCC[C@@]1(C2CCCC2)Cc2cc(OCC(=O)O)c(Cl)c(Cl)c2C1=O the results were ERK EGF block 21%.
Screening CCOC(=O)/C(C#N)=C/c1cccc(C)c1 returned ERK EGF block 2%[57.5 µM].
For COc1ccccc1CNc1ncncc1-c1ccoc1 the results were ERK EGF block 26%.
Cc1ccc(O)c(N=Nc2ccc(S(=O)(=O)N3CCOCC3)cc2)c1 was read as ERK EGF block 9%.
For CC1=C(/C=N/Nc2ccc([N+](=O)[O-])cc2[N+](=O)[O-])C(C)(C)CCC1 the results were ERK EGF block 14µM*.
For N#C/C(=C/c1ccco1)C(N)=S the results were ERK EGF block -7%[57.5 µM].
`O=[N+]([O-])c1ccc(Cl)c(S(=O)(=O)n2ccnc2)c1` gave ERK EGF block -11%[57.5 µM].
Screening CN1CCN(c2ccc(C(CC(N)=O)NC(=O)Cc3ccc(Br)cc3)cc2[N+](=O)[O-])CC1 (stereo unspecified) returned ERK EGF block 4%[57.5 µM].
Cc1nc([N+](=O)[O-])cn1Cc1cccc([N+](=O)[O-])c1 was read as ERK EGF block 6%.
`O=C(NCc1ccncc1)C(=O)Nc1nccs1` gave ERK EGF block -4%[57.5 µM].
Cc1cccnc1NC(=O)c1cc2c(=O)oc3ccccc3c2s1 was read as ERK EGF block -9%.
`O=C1c2cccc3cccc(c23)C(=O)N1CCN1CCN(CC(O)COc2ccc3ccccc3c2)CC1` (stereo unspecified) gave ERK EGF block 1%.
`C/C(N)=C(/C#N)C(=O)CSc1ccccc1F` gave ERK EGF block -7%.
For CN1/C(=C\C(=O)c2cccnc2)C(C)(C)c2ccccc21 the results were ERK EGF block 3%.
Screening O=c1cc(-c2ccccc2Cl)oc2cccc(O)c12 returned ERK EGF block -3%.
For CCOC(=O)Cc1csc(NC(=O)/C=C/c2ccc(Br)o2)n1 the results were ERK EGF block 35µM*.
O=C(Cn1cncc1-c1ccc([N+](=O)[O-])cc1)Nc1cccc2ccccc12 was read as ERK EGF block 10%.
Screening CN1CCN(c2ccc(NC(=O)COc3ccccc3[N+](=O)[O-])cc2)CC1 returned ERK EGF block -6%.
`O=[N+]([O-])c1cccc(-c2ncc3ccccn23)c1` gave ERK EGF block -22%.
Screening Cn1cccc1/C=N/N1CCN(c2ccccn2)CC1 returned ERK EGF block 30%.
